The record followed here is PubChem BioAssay AID1508600 (Functional Genomics Laboratory (NCATS/FGL), 2020).

About 3,700 (7%) of roughly 53,000 sequences were called active. The entries come from a sample that favours actives as a whole. Unmarked numbers belong to inactive results.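 Rule for the calls: active = gene knockdowns whose robust z-score for IL-1 alpha signal is at least 2 or at most -2, so actives lie on both sides; inactive = the rest.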

A short description of the experiment: Components of the Cytosolic LPS Sensing Pathway: Gene Identification via Genome-wide siRNA Screen.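 Note: robust z of the log signal after scaling to non-targeting control siRNA wells of the plate.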 Particulars: RAW264.7 macrophages, IL-1a HTRF, actives lie on both sides, screened at 100 nM (by protocol), cells primed 5 h with Pam3CSK4 first. In outline:
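RAW264.7; siRNA 100 nM final, RNAiMAX, 48h 37 degrees C; Pam3CSK4 5 h; LipidA + TransIT-TKO 24 h; IL-1a HTRF; CellTiter-Glo viability; robust z vs negative-control median.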
GGAUCUUGAUCCACAUCUCTT against Padi6: the z-score was -2.47 (active).
For GGCUAAGGGUAACGUGCUGTT against Bri3 the value was -0.263; for GGUCCAAGAGGAAAGACAATT against Adarb2, 0.67.
As for GGUCCUAAUUCGAAGCAGATT against Emc3, the z-score was -0.589.
In the case of GAAAAGAGGAUUCCUUGCATT against Olfr1128 it was 0.726; in that of GGCCAUAGAUAUUCAAGGUTT against Olfr218, 0.293.
As to CGAAAUCAGAACCUGGGAATT against Hacd3, the z-score is 2.73 (active).
On to GGCAUCUCUUCCAAGUUGGTT against Mzt1, for which the z-score was 1.69.
Take GGGAGAACAGUGUUCAGAGTT against Bhlha15: the z-score was -0.151.
Take GCAUAAGCCACACCCUCUGTT against Cops7a: the z-score is 1.03.
For GGACCAUCCCUGUUUUAUATT against Ifrd2 the value was -0.0712; for “GCUAGAUGCUAUGAAGCGATT against Ap3b1”, -0.406.
In the case of CGAUAUCAAGAGUGCAUGATT against Gas6 it was 2.97 (active); in that of CCAAAUCUCUCAAUUUAGGTT against Taf9b, 0.265.
For CCGGGAAACCAACAAAUCATT against Rbmxl1 the value was 2.19 (active); for GGCGCAAUGCUCAUGUGAATT against Gzmc, -0.54; for CGACUAUAGACUCUUGAAUTT against 1810037I17Rik, 0.573.
As for GGCUAACCGUAUCAGUCAUTT against Podnl1, the z-score was -1.23.
For GGAAAUCUUUGAGUUUGAATT against Clca1 the value was -0.0578.
Take CGAGCUGAACAGAAUGAUATT against Krt85: the z-score was 0.265.
As for GGAGAACAAGGCAAAAGAATT against Mindy4, the z-score is -0.945.
For GGACGUGACAGACAUUAUUTT against Htr5b the value was -2.81 (active).
For GGCAGCAAGUUUUUUAAUCTT against Cap1 the value was 0.464; for CCGUCUUCACCUGAUACAGTT against Ube2d2b, 0.501; for GCCAGUGUCCCUAAUAAGGTT against Ager, 0.2.
For GGCAUCUUAUUUCUUGUUATT against Tbkbp1 the value was -0.56; for GGUGAGCAAGAACAAAAAGTT against Chil6, -0.71.
Take “GGACUCCUAAUGAAUAAUCTT against Wee2”: the z-score was 2.06 (active).
Regarding GGUCAUGAAAAAUGACAGCTT against Klra2, the z-score is 0.126.
In the case of GCUUCGACACUUUAUUUCUTT against Cnp it was 0.26.
With GCCAUGAUACCUUGUUAUUTT against Plppr5, the z-score was 1.08.
For UUUCGAGCUGAUCCAUGAGTT against Tbata the value was 1.19.
In the case of GGGAAGUGGGAUUCCUAAGTT against Fam220a it was 0.218; in that of GGUGUUUGGGCGGUUUGAATT against Snx15, -2.25 (active); in that of CCUGUAAGAACCUUGCCUATT against Sytl3, 0.733.
As for GGUGGACAAGGAGAGGACUTT against H2-Q1, the z-score was 0.109.
For GGUCUUCAUGAAAACCCUCTT against Polr2d the value was -0.967; for GGAGGGAAUGAAAAGUCAATT against Stard7, 2.09 (active); for GGAAGAUUUCACAUCUCAGTT against Pdia5, -0.528.
Regarding GGACAUAUUUCCAACAUGUTT against Mob3b, the z-score is -1.34.
Take CCAAGUUGGCAUACUAUUCTT against Pank4: the z-score was -0.126.
For GGUAACUUCCCAGGAGGGATT against Bcl9 the value was 0.549; for GGAAGAGCUGGACUUCUUCTT against Hoxb2, 1.71.
For GGCCCAGCAUGCAAGUUAUTT against Sh2d2a the value was 2.17 (active).
In the case of GGUUCCACUCAACUGAAGATT against Actl7b, the z-score is -0.123.
GGCUUUAGAGAAAGAAGUATT against Med4: the z-score is 1.
For GGAGAGCUGUUUGACUACATT against Melk the value was 1.45; for GAUGGUCCAGAGCGACUUCTT against Pou3f3, 2.14 (active).
For CCUUAUUACACACACCCUGTT against Gja3 the value was 0.398.
As for “GGGCUGAAGUGAAACCAGATT against D930048N14Rik”, the z-score is 0.415.
For CGAGUGUGAGCUACAGCGUTT against Agrn the value was 2.74 (active); for GGAGAAAGCCUUCCUUAGUTT against Trpc5, -0.115.
For “CGAAUGAGAUUUUCACUCUTT against Tek” the value was 1.07; for GGGUGCUUACAGAAUAUCUTT against Ms4a19, 1.07.
Consider GGCAUUCCCAGUCGUAAAGTT against Kctd3, for which the z-score is -1.1.
In the case of ACAUGACAAACAACACUAUTT against Olfr960, the z-score was -0.891.
In the case of GCAUCAUAAUGGGAUGCUGTT against Qrfp it was -0.313; in that of GGAAAACACGAGUUUCCCUTT against Arrdc4, 1.56.
As to GCCCACGUUUUAAGUCUACTT against Ap1s3, the z-score was 3.69 (active).
For the sequence GCACGUACCUGAUAGUCCUTT against Daglb, the z-score was -0.976.
On to GGAUCUAUGGACGACCUUCTT against Kcnj10, for which the z-score was -0.643.
For the sequence GAGAACCAGGCUAUGUCUGTT against Defa-rs10, the z-score is 0.623.
For CCUCAUGUUAAUCUGGAGATT against Gabre the value was 0.0167.
For CCUGGUAACCUGCUAAAAGTT against Gm5124 the value was 1.24; for GGAAAAAGAGGCCAAAAAGTT against Arid4a, -0.221; for GCCUGUUAUAUGUGGCCUUTT against Olfr1352, 0.673.
For GGUCAUGGAUGUCACAGAGTT against Mink1 the value was -2.17 (active); for GCAGGAGUCAAAUUUUCUATT against Nemp1, -0.795.
